Results from PubChem BioAssay (NCI).
This is part of a sample that, as a whole, favours compounds with a hit. Of some 83,000 tested, about 20% had one in any assay.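 Cell lines were cultured in 96-well plates, exposed to a single compound concentration, and assessed for percent growth 48 hours later.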 Values without a mark were called inactive. Calls of active or inactive are those of the source. The calls were made as follows: active = growth percent below 10; inactive = the rest.

What was measured:
Test in all cases: NCI-60 one-dose screen, 48 h (100 = growth as untreated, 0 = no growth, -100 = all killed)
Settings in all cases: 10 µM unless noted
T-47D breast = system: T-47D breast
BT-549 breast = system: BT-549 breast
MDA-MB-435 melanoma = system: MDA-MB-435 melanoma
SW-620 colon = system: SW-620 colon
MCF7 breast = system: MCF7 breast
HCT-116 colon = system: HCT-116 colon
HCC-2998 colon = system: HCC-2998 colon
KM12 colon = system: KM12 colon

| SMILES | growth (T-47D breast) | growth (BT-549 breast) | growth (MDA-MB-435 melanoma) | growth (SW-620 colon) | growth (MCF7 breast) | growth (HCT-116 colon) | growth (HCC-2998 colon) | growth (KM12 colon) |
| --- | --- | --- | --- | --- | --- | --- | --- | --- |
| COc1ccc(-c2n[nH]nc2-c2csc3ccccc23)cc1OC | 28.5% | 16.9% | -31.8% (active) | 21.3% | 17.1% | 22.4% | 72.1% | 27.6% |
| Cc1cn2c(/C=C3/C(=O)Nc4c3ccc3ccccc43)c(C(F)(F)F)nc2s1 | 28.1% | 37.2% | -47.2% (active) | 18.2% | 15.4% | 30.6% | 46.6% | 15.3% |
| CNC(=O)c1cc(Oc2ccc(NC(=O)Nc3ccc(Cl)c(OC(F)(F)F)c3)c(F)c2)ccn1 | -2.82% (active) | 60.4% | 19.4% | 43.1% | 17.1% | 14% | 39% | 13.3% |
| COc1cccc(/C=C2\Oc3cc(OCCN4CCCC4)ccc3C2=O)c1 | 91.4% | 80.4% | 99.5% | 86.9% | 77.4% | 78% | 82.6% | 97.8% |
| Cc1[nH]c(-c2ccc3cc[nH]c3c2)c2c1C(=O)CCCC2 | 32.1% | 68.3% | 25.2% | 73.9% | 19.5% | 38.9% | 57.7% | 47.8% |
| Cn1nc(N)c2cc([C@@H]3Nc4ccc5[nH]ncc5c4[C@H]4C5CCC(C5)[C@@H]34)ccc21 (stereo partly drawn) | 43.6% | 38% | -66.6% (active) | 22.4% | 18.8% | 14.5% | 18% | 16.6% |
| Cc1cc(N2CCN(C)CC2)nc(NC2CCCC(Nc3ccnc4cc(Cl)ccc34)C2)n1 (stereo not drawn) | -48.5% (active) | -41.9% (active) | -86% (active) | 2.79% (active) | -10.5% (active) | -69.6% (active) | 8.13% (active) | 10.4% |
| N#Cc1c(-c2ccc(Cl)cc2)nc(N=Nc2c(O)[nH]c3ccc(Cl)cc23)nc1N1CCOCC1 | 99.8% | 92.1% | 97.5% | 91.8% | 97.9% | 93.2% | 96.3% | 101% |
| O=C1c2cc3c(cc2-c2c1c1cc(F)c(F)cc1c(=O)n2CCCn1ccnc1)OCO3 | 4.88% (active) | 12.5% | 8.57% (active) | 8.92% (active) | -1.22% (active) | -12.8% (active) | 13.5% | 3.55% (active) |
| O=C(/C=C/c1ccccc1)c1ccc(O)c(CN2CCN(c3cc4c(cc3F)c(=O)c(C(=O)O)cn4C3CC3)CC2)c1 | 27.9% | 28.2% | 18.6% | 23.4% | 8% (active) | 3.95% (active) | 41.2% | 31.8% |
| Cn1cc(C(=O)c2nc(-c3c[nH]c4ccc(Br)cc34)no2)c2cc(F)ccc21 | 89.7% | 95.7% | 100% | 95.3% | 82.1% | 104% | 97.5% | 96.3% |
| COc1ccc(C2C(C#N)=C(N)Oc3n[nH]c(-c4cccs4)c32)cc1I (stereo not drawn) | 94.4% | 92.1% | 66.7% | 83.8% | 69.4% | 91.9% | 95.9% | 86.2% |
| Cn1cc(C(=O)c2nc(-c3c[nH]c4ccccc34)no2)c2ccccc21 | 44.4% | 69.7% | 7.96% (active) | 56.8% | 20% | 47.1% | 45.5% | 21.9% |
| CCCCn1cnc2c(Sc3c([N+](=O)[O-])ncn3C)nc(N)nc21 | 74.1% | 98.3% | 102% | 102% | 91% | 87.3% | 113% | 108% |
| CC1=C[C@H]2c3c(c(O)c(O)c4oc5c(C)cccc5c(=O)c34)[C@H](c3cc(O)c(O)c4oc5c(C)cccc5c(=O)c34)[C@H]2C(C)(C)C1 | 13.7% | 27.2% | -17.3% (active) | 18.7% | 9.38% (active) | 1.97% (active) | 11.2% | 7.31% (active) |
| Cc1cc(N2CCCCCC2)nc(NC2CCCC(Nc3ccnc4cc(Cl)ccc34)C2)n1 (stereo not drawn) | -50.3% (active) | -85.1% (active) | -87.7% (active) | -76.9% (active) | -56.8% (active) | -95.9% (active) | -80.3% (active) | -75.5% (active) |
